Drawing on PubChem BioAssay (EPA / NIEHS), this text covers AC50 and outcome for 15 compounds.

Results filed as inconclusive are left out. The source made the active and inactive calls. How the source made its calls: active means hit-call score of the fitted dose curve at least 0.9, where 1 is the maximum; inconclusive means response in the unintended direction; inactive means score below 0.9.

In this experiment the target is mouse Peroxisome Proliferator-activated Receptor gamma (PPARg), Pparg (gene 19016) (UniProt P37238). The experiment in a line: ATG_mPPARg_XSP1: Attagene TRANS-FACTORIAL Multi-Species (XSP1) HepG2 Assay for mouse Peroxisome Proliferator-activated Receptor gamma (PPARg) (AID 2283802). The method in brief: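 HepG2 cells transiently transfected with GAL4-UAS reporter units driven by mouse PPARg–GAL4 chimera; 3 nM 6-alpha-fluorotestosterone present. After 24 h dosing, reporter mRNA quantified by RT-PCR, fluorescent labelling and capillary electrophoresis; gain of signal versus DMSO.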
mouse Peroxisome Proliferator-activated Receptor gamma (PPARg), Pparg (gene 19016), sequence (P37238 whole entry, looked up, the tested form may be a part): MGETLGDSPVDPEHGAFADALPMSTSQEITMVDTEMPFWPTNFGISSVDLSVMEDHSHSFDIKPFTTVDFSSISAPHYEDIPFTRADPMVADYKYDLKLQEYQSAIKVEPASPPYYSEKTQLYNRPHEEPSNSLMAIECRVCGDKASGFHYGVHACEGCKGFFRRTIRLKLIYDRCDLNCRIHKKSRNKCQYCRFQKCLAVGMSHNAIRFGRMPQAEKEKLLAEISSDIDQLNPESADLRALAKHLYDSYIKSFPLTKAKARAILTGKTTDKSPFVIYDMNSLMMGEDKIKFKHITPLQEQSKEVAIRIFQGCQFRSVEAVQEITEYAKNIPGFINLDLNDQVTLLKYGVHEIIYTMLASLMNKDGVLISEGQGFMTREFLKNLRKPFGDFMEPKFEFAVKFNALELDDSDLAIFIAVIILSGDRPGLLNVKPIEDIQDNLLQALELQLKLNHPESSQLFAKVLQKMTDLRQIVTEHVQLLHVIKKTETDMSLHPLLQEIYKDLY
Usually AC50 stands for the concentration at which the activity in the assay is half-maximal. For `CON(C)C(=O)Nc1ccc(Cl)c(Cl)c1`, the AC50 was 100 µM (active).
With `CCCN(CCC)c1c([N+](=O)[O-])cc(S(N)(=O)=O)cc1[N+](=O)[O-]`, the AC50 is 24.4 µM (active).
Same read-out and setting: the same measure for `CCOP(=S)(OCC)SCn1c(=O)oc2cc(Cl)ccc21`: 26.7 µM (active).
For `CCCCNC(=O)OCC#CI`, the AC50 is 11.1 µM (active).
For `COc1ccc(C(c2ccc(OC)cc2)C(Cl)(Cl)Cl)cc1`, the result was inactive.
Regarding `CC(C)(C)c1ccc(CSc2cnn(C(C)(C)C)c(=O)c2Cl)cc1`, the AC50 is 0.585 µM (active).
The same measure, in the same setting: the same measure for `CC(C)Oc1cc(-n2nc(C(C)(C)C)oc2=O)c(Cl)cc1Cl`: 14 µM (active).
Consider `OC(c1ccc(Cl)cc1)(c1cncnc1)c1ccccc1Cl` (stereo not given), for which the call was inactive.
For `CCCCC(CC)COC(=O)c1ccccc1C(=O)OCC(CC)CCCC` (stereo not given), the compound was classed as inactive.
`CO/C=C(/C(=O)OC)c1ccccc1Oc1cc(Oc2ccccc2C#N)ncn1`: the outcome was inactive.
For `COP(=S)(OC)Oc1nc(Cl)c(Cl)cc1Cl`, the AC50 is 3.73 µM (active).
On the same count and under the same terms, the same measure for `C#CCOS(=O)OC1CCCCC1Oc1ccc(C(C)(C)C)cc1` (stereo not given): 7.65 µM (active); for `COC(=O)N(OC)c1ccccc1COc1ccn(-c2ccc(Cl)cc2)n1`: 2.93 µM (active).
Still for that read-out and setting: the same measure for `CCCC1COC(Cn2cncn2)(c2ccc(Cl)cc2Cl)O1` (stereo not given): 56.9 µM (active).
The same measure, in the same setting: the same measure for `CCCCOC(=O)c1ccccc1C(=O)OCCCC`: 27.9 µM (active).
